We go through ten molecules from ChEMBL document CHEMBL3988442, “University of Dundee, Small-Polar-MMV Screening Library” (2021).

For some assays here: Results with a measured potency or affinity are listed apart.

What all share (parameters): scale not given: direction of the effect not stated beside the values
The target of experiment [1] is Protein translocase subunit SecA (Escherichia coli (strain K12)) (UniProt P10408). Nature of the experiment: Assay to Identify E. coli SecA ATPase Inhibitors. It counts as functional. The note with it: 30 µM.
The target in experiment [2] is T1, Ubiquitin-activating enzyme e1, putative (Leishmania donovani (strain BPK282A1)) (UniProt E9BSI1).
T1 sequence (whole entry): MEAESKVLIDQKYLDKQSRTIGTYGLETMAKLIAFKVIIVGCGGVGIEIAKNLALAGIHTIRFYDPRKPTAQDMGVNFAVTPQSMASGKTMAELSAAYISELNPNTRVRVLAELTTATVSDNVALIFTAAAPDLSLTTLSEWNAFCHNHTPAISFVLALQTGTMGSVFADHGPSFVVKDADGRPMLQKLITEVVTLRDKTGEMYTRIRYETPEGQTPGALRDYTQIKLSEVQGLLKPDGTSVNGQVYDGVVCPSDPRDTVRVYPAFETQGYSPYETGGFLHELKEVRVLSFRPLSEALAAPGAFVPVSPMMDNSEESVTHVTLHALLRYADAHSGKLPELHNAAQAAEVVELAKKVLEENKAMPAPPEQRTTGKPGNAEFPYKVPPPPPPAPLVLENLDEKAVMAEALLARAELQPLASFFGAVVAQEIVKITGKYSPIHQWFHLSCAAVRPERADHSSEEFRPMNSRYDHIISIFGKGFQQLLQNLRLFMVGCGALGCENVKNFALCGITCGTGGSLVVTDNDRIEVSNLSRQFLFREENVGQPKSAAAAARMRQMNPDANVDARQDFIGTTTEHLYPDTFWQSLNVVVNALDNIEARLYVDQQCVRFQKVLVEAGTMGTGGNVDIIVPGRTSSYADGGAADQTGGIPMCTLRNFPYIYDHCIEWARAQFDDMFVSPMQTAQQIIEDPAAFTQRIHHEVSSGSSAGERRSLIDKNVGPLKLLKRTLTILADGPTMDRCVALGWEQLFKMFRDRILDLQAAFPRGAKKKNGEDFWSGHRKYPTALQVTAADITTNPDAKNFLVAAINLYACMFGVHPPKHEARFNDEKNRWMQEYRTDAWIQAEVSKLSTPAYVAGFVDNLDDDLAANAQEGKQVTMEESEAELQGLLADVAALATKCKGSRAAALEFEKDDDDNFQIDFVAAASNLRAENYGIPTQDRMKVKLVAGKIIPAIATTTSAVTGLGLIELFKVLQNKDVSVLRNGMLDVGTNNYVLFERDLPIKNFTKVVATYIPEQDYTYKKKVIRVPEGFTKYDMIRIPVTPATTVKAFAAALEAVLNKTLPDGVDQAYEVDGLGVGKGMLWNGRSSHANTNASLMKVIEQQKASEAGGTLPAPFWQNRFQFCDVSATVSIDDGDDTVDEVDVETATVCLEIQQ
Nature of the experiment: Leishmania donovani Ubiquitin Activating Enzyme (LdE1). It counts as functional. The note with it: 30 µM.

For experiment [3], the target named is AMP-activated protein kinase, AMPK (Homo sapiens) (UniProt P54646+O43741+P54619+Q9UGJ0+Q9Y478+Q13131+Q9UGI9). The experiment is described as follows: AMP-dependent Kinase enzyme assay. An in vitro enzyme assay that detects ADP turnover that is directly proportional to AMPK activity. This uses naive AMPK that is activated during the assay with MK-8722. It counts as functional. The note with it: 30 µM.

For experiment [4], the target named is Sialic acid-binding Ig-like lectin 9 (Homo sapiens) (UniProt Q9Y336). The experiment is described as follows: Hs-Siglec9 ALPHAscreen SOP 20170721. The note with it: 10 µM. A general note: Alpha assays give light when donor and acceptor beads are brought close together.
A further experiment relates to Trypanosoma cruzi. The experiment is described as follows: Trypanosoma cruzi phosphomannomutase and mannose-1-phosphate guanylyltransferase assay. It counts as functional. The note with it: 10 µM.
The target of experiment [5] is T2, Arginase-2, mitochondrial (Homo sapiens) (UniProt P78540).
T2 sequence (whole entry): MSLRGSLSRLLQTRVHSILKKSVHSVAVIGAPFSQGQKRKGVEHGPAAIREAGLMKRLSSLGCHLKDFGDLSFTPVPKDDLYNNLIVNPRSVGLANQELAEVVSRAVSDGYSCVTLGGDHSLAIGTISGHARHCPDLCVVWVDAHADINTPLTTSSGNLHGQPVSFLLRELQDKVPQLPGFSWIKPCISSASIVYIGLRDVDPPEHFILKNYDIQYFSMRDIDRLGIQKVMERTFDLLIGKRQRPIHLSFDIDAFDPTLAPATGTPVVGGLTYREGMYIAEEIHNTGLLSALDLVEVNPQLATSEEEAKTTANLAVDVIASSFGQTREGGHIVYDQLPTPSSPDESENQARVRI
The experiment is described as follows: in vitro enzyme assay to detect the production of urea directly proportional to the activity of Arginase II. Note: in the data most compounds retested in dose-response had high values. It counts as functional. The note with it: 33.3 µM.

For experiment [6], the target named is T3, Proteasome subunit beta (Trypanosoma cruzi) (UniProt O96673).
T3 sequence (whole entry): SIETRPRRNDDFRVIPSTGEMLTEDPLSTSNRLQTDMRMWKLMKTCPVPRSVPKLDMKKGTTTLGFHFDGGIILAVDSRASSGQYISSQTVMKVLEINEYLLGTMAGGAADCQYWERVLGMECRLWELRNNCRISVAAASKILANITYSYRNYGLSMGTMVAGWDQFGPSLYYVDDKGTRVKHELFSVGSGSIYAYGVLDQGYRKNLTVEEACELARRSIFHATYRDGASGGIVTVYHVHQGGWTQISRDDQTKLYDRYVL
Nature of the experiment: Trypanosoma cruzi proteasome chymotrypsin-like activity (TcProtChymo) assay. Note: in the data most compounds retested in dose-response had high values. The class given is functional. The note with it: 9.37 µM.

Another experiment is filed under the species Homo sapiens. Nature of the experiment: To identify inhibition of the IFN signalling (Jak-Stat) pathway via expression of an eGFP reporter gene under the control of an IFN-stimulated response element (ISRE) containing MxA promoter. The class given is functional. The note with it: 30 µM.
Experiment [7] deals with T4, Tyrosyl-tRNA synthetase, putative (Trypanosoma cruzi (strain CL Brener)) (UniProt Q4DSP6).
T4 sequence (whole entry): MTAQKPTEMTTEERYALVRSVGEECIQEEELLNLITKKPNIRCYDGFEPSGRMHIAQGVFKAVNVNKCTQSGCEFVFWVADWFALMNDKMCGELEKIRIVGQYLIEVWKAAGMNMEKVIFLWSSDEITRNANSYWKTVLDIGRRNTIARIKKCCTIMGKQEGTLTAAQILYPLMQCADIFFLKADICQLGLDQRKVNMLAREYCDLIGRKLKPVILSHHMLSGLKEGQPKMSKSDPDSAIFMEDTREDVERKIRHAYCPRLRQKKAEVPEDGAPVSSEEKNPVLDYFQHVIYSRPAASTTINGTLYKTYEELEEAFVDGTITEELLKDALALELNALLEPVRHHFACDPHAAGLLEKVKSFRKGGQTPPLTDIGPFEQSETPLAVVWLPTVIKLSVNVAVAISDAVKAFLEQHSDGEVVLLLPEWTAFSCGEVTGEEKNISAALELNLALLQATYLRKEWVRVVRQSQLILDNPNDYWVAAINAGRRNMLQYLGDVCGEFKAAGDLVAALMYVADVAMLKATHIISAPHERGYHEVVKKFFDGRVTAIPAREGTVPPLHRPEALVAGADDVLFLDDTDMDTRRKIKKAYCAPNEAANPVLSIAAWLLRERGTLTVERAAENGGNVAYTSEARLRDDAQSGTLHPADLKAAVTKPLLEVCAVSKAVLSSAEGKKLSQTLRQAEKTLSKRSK
The experiment is described as follows: Trypanosoma cruzi tyrosyl tRNA synthetase (TcYRS) _High Tyrosine SOP. Note: in the data most compounds retested in dose-response had high values. It counts as functional. The note with it: 30 µM.

Experiment [8] concerns the target T4, Tyrosyl-tRNA synthetase, putative (Trypanosoma cruzi (strain CL Brener)). The experiment is described as follows: Trypanosoma cruzi tyrosyl tRNA synthetase (TcYRS) SOP. The class given is functional. The note with it: 30 µM.
The target in experiment [9] is Chromo domain-containing protein 1 (Saccharomyces cerevisiae (strain ATCC 204508 / S288c) (Baker's yeast)) (UniProt P32657). The experiment is described as follows: ScCHD-1 Enzyme Inhibition Assay. Note: in the data most compounds retested in dose-response had high values. The class given is functional. The note with it: 30 µM.
Chromo domain-containing protein 1 (Saccharomyces cerevisiae (strain ATCC 204508 / S288c) (Baker's yeast)), sequence (P32657 whole entry, the tested form may be a part): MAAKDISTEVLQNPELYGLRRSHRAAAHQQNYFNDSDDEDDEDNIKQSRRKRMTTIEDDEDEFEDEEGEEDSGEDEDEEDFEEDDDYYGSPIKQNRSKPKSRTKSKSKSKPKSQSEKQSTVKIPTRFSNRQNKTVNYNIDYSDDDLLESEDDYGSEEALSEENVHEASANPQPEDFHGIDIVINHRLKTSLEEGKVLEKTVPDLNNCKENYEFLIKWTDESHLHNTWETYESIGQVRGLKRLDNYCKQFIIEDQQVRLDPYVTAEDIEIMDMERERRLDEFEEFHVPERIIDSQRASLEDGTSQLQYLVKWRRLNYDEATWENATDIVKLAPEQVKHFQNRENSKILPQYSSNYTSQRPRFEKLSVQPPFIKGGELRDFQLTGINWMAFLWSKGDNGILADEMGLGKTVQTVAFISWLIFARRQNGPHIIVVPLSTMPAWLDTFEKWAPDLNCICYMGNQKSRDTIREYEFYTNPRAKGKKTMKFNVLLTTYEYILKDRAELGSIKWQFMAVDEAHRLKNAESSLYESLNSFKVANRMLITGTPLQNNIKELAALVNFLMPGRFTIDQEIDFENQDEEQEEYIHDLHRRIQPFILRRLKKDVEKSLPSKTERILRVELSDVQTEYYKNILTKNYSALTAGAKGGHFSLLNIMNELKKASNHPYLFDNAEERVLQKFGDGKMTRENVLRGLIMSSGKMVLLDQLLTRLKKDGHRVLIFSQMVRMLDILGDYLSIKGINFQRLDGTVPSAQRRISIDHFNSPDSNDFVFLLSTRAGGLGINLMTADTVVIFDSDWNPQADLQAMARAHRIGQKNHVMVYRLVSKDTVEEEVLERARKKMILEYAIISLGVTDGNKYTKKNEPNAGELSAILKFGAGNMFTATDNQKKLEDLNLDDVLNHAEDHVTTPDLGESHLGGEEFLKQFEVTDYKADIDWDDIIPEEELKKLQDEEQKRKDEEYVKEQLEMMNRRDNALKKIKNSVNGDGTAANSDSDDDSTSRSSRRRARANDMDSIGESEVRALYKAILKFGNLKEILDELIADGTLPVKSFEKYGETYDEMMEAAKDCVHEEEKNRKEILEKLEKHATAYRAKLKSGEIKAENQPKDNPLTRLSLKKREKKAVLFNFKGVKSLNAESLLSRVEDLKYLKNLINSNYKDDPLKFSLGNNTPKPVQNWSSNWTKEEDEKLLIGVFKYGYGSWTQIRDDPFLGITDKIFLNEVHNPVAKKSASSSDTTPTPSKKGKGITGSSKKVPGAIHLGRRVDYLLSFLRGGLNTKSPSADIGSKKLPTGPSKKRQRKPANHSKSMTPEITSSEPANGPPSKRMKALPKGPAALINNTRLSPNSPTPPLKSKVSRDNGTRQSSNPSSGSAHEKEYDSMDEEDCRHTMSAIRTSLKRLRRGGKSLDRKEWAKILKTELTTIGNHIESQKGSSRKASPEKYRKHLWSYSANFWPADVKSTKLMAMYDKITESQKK

Protein translocase subunit SecA (Escherichia coli (strain K12)), sequence (P10408 whole entry): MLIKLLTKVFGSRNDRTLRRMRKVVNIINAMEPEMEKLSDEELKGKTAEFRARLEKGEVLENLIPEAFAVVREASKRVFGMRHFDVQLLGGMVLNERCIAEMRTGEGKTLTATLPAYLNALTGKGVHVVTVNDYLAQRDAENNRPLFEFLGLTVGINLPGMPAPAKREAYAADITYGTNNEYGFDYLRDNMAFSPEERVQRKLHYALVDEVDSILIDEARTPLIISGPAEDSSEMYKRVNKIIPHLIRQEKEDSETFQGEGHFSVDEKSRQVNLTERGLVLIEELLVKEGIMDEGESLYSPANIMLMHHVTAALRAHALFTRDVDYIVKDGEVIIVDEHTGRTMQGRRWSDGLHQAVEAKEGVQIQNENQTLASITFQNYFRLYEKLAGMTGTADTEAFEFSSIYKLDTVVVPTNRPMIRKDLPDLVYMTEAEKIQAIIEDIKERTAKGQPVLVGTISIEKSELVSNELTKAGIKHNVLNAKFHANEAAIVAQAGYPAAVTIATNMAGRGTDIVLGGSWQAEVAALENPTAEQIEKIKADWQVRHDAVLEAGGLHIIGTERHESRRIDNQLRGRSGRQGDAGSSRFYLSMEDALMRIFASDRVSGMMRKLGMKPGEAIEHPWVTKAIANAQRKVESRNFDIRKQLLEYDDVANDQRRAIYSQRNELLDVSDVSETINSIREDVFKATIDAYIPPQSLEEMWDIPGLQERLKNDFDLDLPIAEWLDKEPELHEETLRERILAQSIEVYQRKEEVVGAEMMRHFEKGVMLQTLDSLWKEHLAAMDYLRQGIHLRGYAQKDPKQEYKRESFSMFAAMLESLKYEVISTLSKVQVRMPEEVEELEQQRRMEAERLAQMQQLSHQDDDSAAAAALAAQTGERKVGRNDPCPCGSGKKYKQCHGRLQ
Sialic acid-binding Ig-like lectin 9 (Homo sapiens), sequence (Q9Y336 whole entry): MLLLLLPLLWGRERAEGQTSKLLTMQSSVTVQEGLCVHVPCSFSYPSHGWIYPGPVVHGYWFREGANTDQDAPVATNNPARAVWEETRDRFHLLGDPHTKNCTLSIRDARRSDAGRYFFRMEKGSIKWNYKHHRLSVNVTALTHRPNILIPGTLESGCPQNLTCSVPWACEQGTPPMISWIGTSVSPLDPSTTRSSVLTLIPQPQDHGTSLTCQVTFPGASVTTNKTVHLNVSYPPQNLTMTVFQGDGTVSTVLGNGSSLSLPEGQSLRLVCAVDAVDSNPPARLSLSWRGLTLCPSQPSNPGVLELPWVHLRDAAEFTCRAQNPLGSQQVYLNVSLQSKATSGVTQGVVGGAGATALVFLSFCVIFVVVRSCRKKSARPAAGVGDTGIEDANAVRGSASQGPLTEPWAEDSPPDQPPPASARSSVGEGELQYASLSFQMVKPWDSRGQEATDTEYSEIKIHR

Turning to `CC(=O)N1CCn2c(C(=O)N(C)C)cnc2C1`, the Percent Effect was -2.73% in [1]; 5.33% in experiment [2]; 9.01% in experiment [3]; -0.782% in [4]; -1.77% with Trypanosoma cruzi; -3.03% in experiment [5]. In addition, the Percent Effect in experiment [6] was 1.32%; in the experiment filed under Homo sapiens, 5.39%; in experiment [7], 3.19%; in experiment [8], 6.41%; in [9] it was -2.05%.

Regarding `CS(=O)(=O)CC(=O)N1C[C@@H]2COC[C@]2(c2nnc(C3CC3)o2)C1`, the Percent Effect in experiment [1] is -5.11%; in experiment [2], 21.3%; in experiment [3], -7.29%; in [4] it was -4.69%; in the experiment on Trypanosoma cruzi, 3.86%; in [5], -53.9%. The Percent Effect in experiment [6] is 14%; in the experiment listed under Homo sapiens, 19.8%; in experiment [7], 3.12%; in [8], 22.5%; in experiment [9] it was -11.9%.

For `Cc1nc(CC(=O)N2CCCCC2c2ccn3ccnc3n2)cs1` (stereo not given), the Percent Effect in experiment [1] is -1.88%; in experiment [2], -4.05%; in experiment [3], 11.6%; in experiment [4] it was 4.95%; in the experiment on Trypanosoma cruzi, -1.78%; in experiment [5] it was -3.02%. Moreover, the Percent Effect is 12.6% in experiment [6]; 7.12% in the experiment filed under Homo sapiens; -1.07% in [7]; 1.3% in [8]; -15.1% in [9].

On to `CCC1CCCCCN1C(=O)c1nnc2ccccc2c1N` (stereo not given), for which the Percent Effect is -4.89% in [1]; 2.63% in experiment [2]; 3.98% in [3]; -3.48% in experiment [4]; -2.82% in the experiment on Trypanosoma cruzi; 0% in experiment [5]. Besides, the Percent Effect in experiment [6] is 9.11%; in the experiment listed under Homo sapiens it was 7.13%; in [7], 0%; in experiment [8] it was 2.6%; in experiment [9] it was -1.43%.

On to `COc1ccc(F)cc1C(C)NC(=O)c1nnc(C)s1` (stereo not given), for which the Percent Effect in experiment [1] was -4.77%; in experiment [2], -2.7%; in experiment [3] it was 0.954%; in experiment [4], -9.5%; in the experiment on Trypanosoma cruzi, -2.05%; in experiment [5] it was 0.248%. Further, the Percent Effect was -4.89% in [6]; -14.3% in the experiment filed under Homo sapiens; -3.23% in experiment [7]; -1.24% in experiment [8]; 3.82% in [9].

In the case of `O=C(NCCOc1ncc(Cl)cc1Cl)c1ccncc1F`, the Percent Effect in experiment [1] was -4.54%; in experiment [2] it was 2.7%; in experiment [3] it was 2.46%; in experiment [4], -3.73%; with Trypanosoma cruzi it was 5.08%; in experiment [5], -2.08%. Besides, the Percent Effect is 17.8% in [6]; 8.71% in the experiment listed under Homo sapiens; 5.94% in [7]; 8.54% in [8]; -7.35% in experiment [9].

For the molecule `Cc1cc2nc(SCC(=O)N3CCCC3)n(C(C)C)c(=O)c2[nH]1`, the Percent Effect is -2.21% in experiment [1]; 21.1% in experiment [2]; -3.68% in experiment [3]; -13.3% in experiment [4]; 2.63% in the experiment with Trypanosoma cruzi; -1.18% in experiment [5]. Also, the Percent Effect in [6] was 19.5%; in the experiment listed under Homo sapiens, 17.9%; in experiment [7], 1.06%; in [8], 10.4%; in [9], -6.22%.

As for `Cc1ccc2cc(CNCCCN3CCOCC3)c(=O)[nH]c2c1`, the Percent Effect in experiment [1] was -3.73%; in experiment [2], 4.05%; in experiment [3], 11.3%; in experiment [4], 5.46%; in the experiment on Trypanosoma cruzi, 0.395%; in experiment [5], -0.696%. Moreover, the Percent Effect was 6.08% in [6]; 12% in the experiment filed under Homo sapiens; 5.38% in experiment [7]; 9.09% in experiment [8]; -7.66% in experiment [9].

As to `Cc1nc(C2CCCN(C(=O)c3ccco3)C2)no1` (stereo not given), the Percent Effect is -7.21% in [1]; 1.27% in experiment [2]; 1.16% in experiment [3]; -2.53% in experiment [4]; -0.308% in the experiment with Trypanosoma cruzi; -0.645% in experiment [5]. Besides, the Percent Effect was 1.37% in [6]; 16% in the experiment listed under Homo sapiens; 1.04% in [7]; -7.59% in [8]; -4.36% in experiment [9].

Consider `CCCNC(=O)CNc1cc(C(=O)N2CCSCC2)ccc1C`, for which the Percent Effect is -4.74% in [1]; 5.48% in experiment [2]; -4.24% in experiment [3]; 9.22% in experiment [4]; 8.73% in the experiment with Trypanosoma cruzi; -4.39% in experiment [5]. Besides, the Percent Effect in experiment [6] is 7.28%; in the experiment listed under Homo sapiens, 2.79%; in experiment [7], 5.21%; in [8], 11.1%; in experiment [9] it was -9.2%.
